5 molecules from PubChem BioAssay can be followed below.

SMILES strings stand for the structures. Activity calls are given as the source filed them. Unless noted, the rule behind the calls is not given here.

Experiment [1] in a line: anti-His antibody binders, primary screen, artefact control for SMM control protein annotation, biochemical, small-molecule microarray, 635 nm fluorescence (AID 1128).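 Note: score merges feature fluorescence with signal-to-noise for each printed compound spot.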 The note with it: anti-His Alexa647 antibody binding, higher = more signal.
Experiment [2] has as its system Human papillomavirus type 1a E7 protein (residues 1-88). Kind of experiment: HPV1a E7 small-molecule binders, primary screen, biochemical, small-molecule microarray, residues 1-88, 635 nm (AID 1129). Conditions: small-molecule microarray binding, fluorescence 635 nm; higher = more signal.
Experiment [3] concerns the target Focal adhesion kinase 1 (Homo sapiens) (UniProt Q05397). The experiment in a line: small-molecule microarray binders of FAK, primary screen, biochemical, 635/667 nm fluorescence, BSA, DTT (AID 1130).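 Note: composite of spot emission at 667 nm and signal to noise over triplicate slides.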 The note with it: PTK2 binding, 635 nm fluorescence, higher = more signal.
The subject of experiment [4] is Fibrinogen (Alexa647-labelled). The experiment in a line: fibrinogen binders on compound microarrays, profiling panel, artefact control for SMM control-protein annotation, biochemical, small-molecule microarray, 635/667 nm fluorescence (AID 1131).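 Note: z-score merges 667 nm fluorescence with per-spot signal-to-noise over triplicate slides.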 Conditions: fibrinogen-A647 binding fluorescence, higher = more signal.
In experiment [5] the target is Follistatin (Homo sapiens) (UniProt P19883). The experiment in a line: follistatin binders on small-molecule microarrays, primary screen, biochemical, small-molecule microarray, 635/667 nm fluorescence (AID 1132). Conditions: FST binding, 635 nm fluorescence, higher = more signal.
The target of experiment [6] is Fibroblast growth factor 2 (Homo sapiens) (UniProt P09038). Kind of experiment: FGF2 binders on small-molecule microarrays, primary screen, biochemical, small-molecule microarray, 635/667 nm fluorescence (AID 1133). Conditions: small-molecule microarray binding, FGF2, fluorescence 635/667; higher = more signal.
The nature of experiment [7]: mitochondrial membrane potential change in A549 cells, profiling panel, cell-based, JC-1 fluorescence, basal, 24 h, 100 nL (AID 1138).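 Note: A549 lung adenocarcinoma cells under basal conditions with no added stimulus; test concentration not given here.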 Conditions: higher = more signal.
Experiment [8] concerns Lefty1. Kind of experiment: Lefty1 binders on small-molecule microarrays, primary screen, biochemical, small-molecule microarray, 635/667 nm fluorescence (AID 1139). The note with it: small-molecule microarray binding, fluorescence 635/667; higher = more signal.
The test system of experiment [9] is wheat germ agglutinin (Triticum aestivum), Alexa647-labelled. Kind of experiment: wheat germ agglutinin binders on compound microarrays, profiling panel, artefact control for SMM control-protein annotation, biochemical, small-molecule microarray, 635/667 nm fluorescence (AID 1140).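 Note: score merges 667 nm feature emission with signal to noise over triplicate slides.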 The note with it: WGA-A647 binding, 635 nm fluorescence, higher = more signal.
Experiment [10] deals with Luciferin 4-monooxygenase (Photinus pyralis) (UniProt P08659). Kind of experiment: firefly luciferase enzyme inhibitors, primary screen, biochemical, luminescence, purified enzyme, 2006 set (AID 1141).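 Note: cell-free assay with purified firefly luciferase at 100 ng per well in PBS; test concentration not given here.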 The note with it: SteadyGlo luminescence, 30 min, higher = more signal, called active from +8 up or from −8 down.
Experiment [11] concerns Wnt5a (protein binding on small-molecule microarray). Kind of experiment: Wnt5a binders on small-molecule microarray, primary screen, biophysical, 635/667 nm fluorescence (AID 1142).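 Note: fluorescence read at 667 nm with signal to noise per printed feature.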 The note with it: 635 nm fluorescence, higher = more signal.
Experiment [12] in a line: cell viability in Huh7 cells, primary screen, cytotoxicity control for HCV replication inhibitor project, CellTiter-Glo luminescence, basal, 48 h (AID 1143).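 Note: Huh7 hepatoma cells carrying a hepatitis C replication reporter with no stimulus; test concentration not given here.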 Conditions: Huh7 HCV replicon, higher = more signal, called active from +8 up or from −8 down.
Experiment [13] is described as follows: P. aeruginosa biofilm formation inhibitors, primary screen, PAO1 strain, BacTiter-Glo luminescence, LB-PBS (AID 1144). The note with it: 12 h, higher = more signal.
Experiment [14] is described as follows: CREB reporter modulators without forskolin, primary screen, cell-based, PC12, CRE-LacZ reporter, unstimulated (AID 1145). Conditions: no forskolin, luminescence, 4.5 h, higher = more signal, called active from +8 up or from −8 down.
A short description of experiment [15]: CREB reporter modulators under forskolin, primary screen, cell-based, PC12, CRE-LacZ reporter, forskolin-stimulated (AID 1146).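 Note: PC12 cells with 6xCRE LacZ reporter stimulated by forskolin 10 µM; beta-galactosidase reporter signal reflecting CREB driven transcription.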 The note with it: luminescence, 4.5 h, higher = more signal, called active from +8 up or from −8 down.
Experiment [16] deals with Streptavidin (Streptomyces avidinii) (UniProt P22629). Kind of experiment: streptavidin binders on small-molecule microarray, primary screen, artefact control for SMM compound annotation, biophysical, 635/667 nm fluorescence (AID 1147).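 Note: signal reflects streptavidin binding to arrayed compounds as a control protein.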 The note with it: streptavidin binding, higher = more signal.
A short description of experiment [17]: small-molecule binders of probe aInhba, primary screen, biochemical, small-molecule microarray, 635/667 nm fluorescence (AID 1148).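 Note: score merges 667nm spot fluorescence with signal-to-noise for antibody binding to printed compounds.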 The note with it: higher = more signal.
Experiment [18] addresses Torsin-1A (Homo sapiens) (UniProt O14656). Kind of experiment: torsin A binders from cell lysate, primary screen, small-molecule microarray, wild-type, 635/667 nm (AID 1149). The note with it: COS7 hTOR1A-WT lysate, 635 nm fluorescence, higher = more signal.
Experiment [19] shares this target. Kind of experiment: small-molecule binders of mutant TOR1A in lysate, primary screen, cell lysate, small-molecule microarray, COS7 lysate, 635/667 nm fluorescence (AID 1150).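 Note: score pools 667 nm emission and signal to noise measuring lysate protein binding.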 The note with it: COS7 hTOR1A mutant lysate, 635 nm fluorescence, higher = more signal.
Experiment [20] relates to Sonic hedgehog protein (Shh). The experiment in a line: small-molecule binders of Shh protein, primary screen, biochemical, small-molecule microarray, 635/667 nm fluorescence (AID 1151).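 Note: Shh protein binding to compounds spotted on small-molecule microarray slides; score combines spot fluorescence intensity with signal-to-noise across triplicate slides.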 The note with it: small-molecule microarray binding, 635 nm fluorescence; higher = more signal.

Focal adhesion kinase 1 (Homo sapiens), sequence (Q05397 whole entry, looked up): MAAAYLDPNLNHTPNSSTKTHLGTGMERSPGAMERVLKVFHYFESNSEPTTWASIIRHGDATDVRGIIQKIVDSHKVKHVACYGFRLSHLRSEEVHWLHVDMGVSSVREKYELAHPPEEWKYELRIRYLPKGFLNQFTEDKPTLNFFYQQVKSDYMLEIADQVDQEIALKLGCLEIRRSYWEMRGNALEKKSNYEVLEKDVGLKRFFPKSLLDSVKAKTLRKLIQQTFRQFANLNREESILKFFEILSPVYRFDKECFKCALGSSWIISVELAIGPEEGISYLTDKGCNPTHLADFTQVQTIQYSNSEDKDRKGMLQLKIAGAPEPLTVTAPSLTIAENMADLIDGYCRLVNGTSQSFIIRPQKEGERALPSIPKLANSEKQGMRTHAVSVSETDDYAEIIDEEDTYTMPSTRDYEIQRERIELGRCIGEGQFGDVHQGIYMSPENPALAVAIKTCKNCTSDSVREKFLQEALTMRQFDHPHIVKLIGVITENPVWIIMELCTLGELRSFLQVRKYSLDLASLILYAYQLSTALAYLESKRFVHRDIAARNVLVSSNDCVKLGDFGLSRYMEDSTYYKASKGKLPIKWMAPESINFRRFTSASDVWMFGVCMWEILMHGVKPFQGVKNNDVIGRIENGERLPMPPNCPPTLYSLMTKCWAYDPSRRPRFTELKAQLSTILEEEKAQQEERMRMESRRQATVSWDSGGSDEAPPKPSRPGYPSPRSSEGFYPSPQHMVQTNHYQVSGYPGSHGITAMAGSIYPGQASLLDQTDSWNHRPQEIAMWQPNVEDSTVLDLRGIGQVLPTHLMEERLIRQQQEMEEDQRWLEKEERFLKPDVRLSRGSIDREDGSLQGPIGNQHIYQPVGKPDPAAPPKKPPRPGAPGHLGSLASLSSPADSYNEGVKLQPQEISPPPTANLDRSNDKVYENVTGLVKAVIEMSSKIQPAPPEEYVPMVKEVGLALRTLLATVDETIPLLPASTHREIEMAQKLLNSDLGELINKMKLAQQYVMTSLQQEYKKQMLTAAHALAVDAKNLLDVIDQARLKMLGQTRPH
Torsin-1A (Homo sapiens), sequence (O14656 whole entry, looked up): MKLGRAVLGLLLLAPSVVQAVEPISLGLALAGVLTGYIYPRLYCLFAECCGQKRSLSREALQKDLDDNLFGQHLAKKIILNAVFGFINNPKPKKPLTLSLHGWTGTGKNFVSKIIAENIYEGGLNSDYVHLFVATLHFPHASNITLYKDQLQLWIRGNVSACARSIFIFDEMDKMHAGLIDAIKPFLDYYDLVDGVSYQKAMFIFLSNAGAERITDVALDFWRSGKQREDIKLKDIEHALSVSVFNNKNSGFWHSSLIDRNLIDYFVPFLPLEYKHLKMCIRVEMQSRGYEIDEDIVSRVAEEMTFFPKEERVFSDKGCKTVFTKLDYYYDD
Follistatin (Homo sapiens), sequence (P19883 whole entry, looked up): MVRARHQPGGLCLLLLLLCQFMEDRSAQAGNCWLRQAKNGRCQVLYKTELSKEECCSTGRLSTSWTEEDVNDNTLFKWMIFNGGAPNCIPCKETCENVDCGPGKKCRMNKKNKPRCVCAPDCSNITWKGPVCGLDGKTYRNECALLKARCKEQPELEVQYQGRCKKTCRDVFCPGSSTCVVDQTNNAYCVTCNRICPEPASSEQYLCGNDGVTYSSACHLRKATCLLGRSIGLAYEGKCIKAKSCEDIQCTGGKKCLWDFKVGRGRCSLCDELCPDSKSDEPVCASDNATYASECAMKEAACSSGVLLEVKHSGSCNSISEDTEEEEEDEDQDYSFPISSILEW
Luciferin 4-monooxygenase (Photinus pyralis), sequence (P08659 whole entry, looked up): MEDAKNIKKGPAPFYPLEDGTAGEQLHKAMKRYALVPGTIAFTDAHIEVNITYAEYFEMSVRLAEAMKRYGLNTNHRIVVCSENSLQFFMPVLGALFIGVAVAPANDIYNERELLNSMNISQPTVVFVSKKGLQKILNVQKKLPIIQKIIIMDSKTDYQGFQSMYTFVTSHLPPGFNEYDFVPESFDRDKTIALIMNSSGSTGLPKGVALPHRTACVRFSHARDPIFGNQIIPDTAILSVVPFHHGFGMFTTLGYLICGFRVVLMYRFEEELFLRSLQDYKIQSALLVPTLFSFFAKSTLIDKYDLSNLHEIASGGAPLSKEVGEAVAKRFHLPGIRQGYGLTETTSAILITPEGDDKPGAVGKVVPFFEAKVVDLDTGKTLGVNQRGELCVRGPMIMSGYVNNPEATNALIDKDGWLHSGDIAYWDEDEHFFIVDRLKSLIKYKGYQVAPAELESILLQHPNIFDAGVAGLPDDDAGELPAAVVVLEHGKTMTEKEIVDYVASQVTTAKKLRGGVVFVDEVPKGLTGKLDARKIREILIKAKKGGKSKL
Fibroblast growth factor 2 (Homo sapiens), sequence (P09038 whole entry, looked up): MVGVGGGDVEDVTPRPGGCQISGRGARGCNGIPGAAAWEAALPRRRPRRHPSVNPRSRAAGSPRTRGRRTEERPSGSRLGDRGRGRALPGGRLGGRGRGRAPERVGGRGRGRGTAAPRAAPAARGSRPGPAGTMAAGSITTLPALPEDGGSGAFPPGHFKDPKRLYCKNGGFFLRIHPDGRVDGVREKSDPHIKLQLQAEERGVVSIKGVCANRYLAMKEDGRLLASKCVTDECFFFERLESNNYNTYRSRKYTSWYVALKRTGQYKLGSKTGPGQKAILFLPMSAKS
Streptavidin (Streptomyces avidinii), sequence (P22629 whole entry, looked up): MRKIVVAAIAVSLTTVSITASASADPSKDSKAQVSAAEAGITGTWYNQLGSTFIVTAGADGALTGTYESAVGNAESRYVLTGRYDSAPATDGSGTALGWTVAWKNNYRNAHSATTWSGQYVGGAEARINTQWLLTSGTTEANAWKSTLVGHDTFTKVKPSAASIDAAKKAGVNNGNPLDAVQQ

Take `COCCOC(=O)N1C(=O)[C@@]2(c3cc(C#CC4=CCCCC4)ccc31)[C@H](C(=O)Nc1nc3ccccc3s1)[C@H]1C(=O)O[C@H](c3ccccc3)[C@H](c3ccccc3)N1[C@@H]2c1ccc(OCCO)cc1`: the composite z-score in [1] is 0.424; in experiment [2], 1.07; in experiment [3] it was 0.147; in experiment [4], 0.192; in experiment [5], 1.18; in experiment [6], 0.898. Also, the composite z-score was 0.726 in experiment [8]; 0.253 in experiment [9]; 0.575 in [11]; 0.986 in [16]; -0.0221 in experiment [17]; 0.256 in experiment [18]. For the same molecule, the figures for the composite z-score in experiment [19] and in experiment [20] were 0.254 and 1.5, respectively. Further, the z-score in experiment [7] was -1.99; in experiment [10] it was -5.3 (inactive); in [12], -1.49 (inactive); in experiment [13], -1.07 (inactive); in [14] it was -0.258 (inactive); in [15] it was -0.47 (inactive).
For the molecule `CN(C)C(=O)[C@]1(Cc2ccccc2N=[N+]=[N-])N=C(c2ccc(OCCCO)cc2)O[C@@H]1c1ccccc1`, the composite z-score was determined as 1.03 in experiment [1]; 1.22 in [2]; 0.633 in experiment [3]; 0.882 in [4]; 1.31 in experiment [5]; 1.58 in [6]. The composite z-score was 0.0484 in [8]; 0.986 in experiment [9]; 0.8 in experiment [11]; 1.4 in experiment [16]; 0.0928 in [17]; -0.09 in experiment [18]. Further, the values for the composite z-score in experiment [19] and in experiment [20] were 0.902 and 0.0763, respectively. The z-score in [7] is 1.71; in experiment [10], -1.08 (inactive); in experiment [12], -4.59 (inactive); in experiment [13] it was 1.77 (inactive); in experiment [14], 0.69 (inactive); in experiment [15], -2.15 (inactive).
`COC(=O)[C@@]1(Cc2ccccc2)[C@H]2c3cc(C(=O)N4CCCC4)n(CC4CC4)c3C[C@H]2CN1C(=O)c1ccccc1`: the composite z-score in experiment [1] is 1.13; in experiment [2], 1.2; in [3], 0.885; in [4], 0.643; in [5] it was 0.76; in experiment [6] it was -0.031. Further, the composite z-score is 0.206 in experiment [8]; 0.847 in [9]; 0.918 in experiment [11]; 0.907 in [16]; 1.06 in experiment [17]; 0.256 in experiment [18]. The composite z-score was 0.0577 in experiment [19] and -0.151 in experiment [20]. Also, the z-score in experiment [7] is -0.641; in [10], 1.42 (inactive); in experiment [12], -3.64 (inactive); in experiment [13] it was 0.798 (inactive); in [14] it was 0.587 (inactive); in experiment [15], 0.847 (inactive).
For the molecule `C=CCOC(=O)[C@H]1[C@@H]2C(=O)O[C@@H](c3ccccc3)[C@@H](c3ccccc3)N2[C@@H](c2ccc(OCCOC(=O)[C@@H]3C[C@@H]4C(=O)N[C@@H](CCCCN(C)C)C(=O)N4[C@@H]3c3ccc(O)cc3)cc2)[C@]12C(=O)Nc1ccc(I)cc12`, the composite z-score turned out to be 2.26 in experiment [1]; 1.22 in experiment [2]; 0.565 in experiment [3]; 0.733 in [4]; 1.16 in experiment [5]; 1.57 in experiment [6]. Besides, the composite z-score in experiment [8] was 1.54; in experiment [9], 0.81; in experiment [11], 0.451; in experiment [16], 0.218; in experiment [17], 0.0082; in experiment [18] it was 1.22. In addition, the composite z-score is 0.671 in [19] and 1.71 in [20]. Further, the z-score in experiment [7] was -1.63; in experiment [10], -4.39 (inactive); in [12], -0.135 (inactive); in experiment [13], -1.02 (inactive); in [14] it was -0.935 (inactive); in experiment [15], 1.04 (inactive).
Regarding `CC(C)C[C@@H]1NC(=O)[C@@H]2C[C@H](C(=O)NCCCCCN)[C@H](c3cccc(OCCO)c3)N2C1=O`, the composite z-score worked out at 1.19 in experiment [1]; 1.04 in experiment [2]; 1.13 in [3]; 0.93 in experiment [4]; 0.555 in experiment [5]; 0.591 in [6]. In addition, the composite z-score was 0.288 in experiment [8]; 1.13 in [9]; 0.794 in [11]; 1.05 in experiment [16]; -0.0736 in experiment [17]; 0.941 in experiment [18]. Moreover, the composite z-score in [19] stood at 0.919; in experiment [20] it was 1.05. For the same molecule, the z-score in [7] is 1.18; in [10], -1.21 (inactive); in [12], -0.542 (inactive); in experiment [13], -1.64 (inactive); in experiment [14] it was 0.0043 (inactive); in experiment [15], 0.442 (inactive).
